This is part of a sample that, as a whole, favours compounds with a hit. Of some 83,000 tested, about 20% had one in any assay.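 Results are percent growth after 48 hours of single-concentration exposure. 100 means growth as in untreated cells, lower positive values show inhibition; negative values down to -100 show cell death.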 Unmarked numbers belong to inactive results. Active and inactive are the calls of the source. How the source made its calls: active means growth percent below 10; inactive means the rest.
What was measured:
Assay in all cases: NCI-60 one-dose screen, 48 h (100 = growth as untreated, 0 = no growth, -100 = all killed)
Details in all cases: 10 µM unless noted
NCI-H23 lung = tested on: NCI-H23 lung
NCI-H322M lung = tested on: NCI-H322M lung
HOP-62 NSCLC = tested on: HOP-62 NSCLC
NCI-H460 lung = tested on: NCI-H460 lung
HOP-92 NSCLC = tested on: HOP-92 NSCLC
NCI-H522 lung = tested on: NCI-H522 lung
A549/ATCC NSCLC = tested on: A549/ATCC NSCLC
786-0 renal = tested on: 786-0 renal
COLO 205 colon = tested on: COLO 205 colon
DU-145 prostate = tested on: DU-145 prostate
K-562 leukemia = tested on: K-562 leukemia
MALME-3M melanoma = tested on: MALME-3M melanoma
MDA-MB-231 breast = tested on: MDA-MB-231 breast
RXF 393 renal = tested on: RXF 393 renal
SF-268 CNS = tested on: SF-268 CNS
SF-295 CNS = tested on: SF-295 CNS
SF-539 CNS = tested on: SF-539 CNS
UACC-257 melanoma = tested on: UACC-257 melanoma
M14 melanoma = tested on: M14 melanoma

SMILES | growth (NCI-H23 lung) | growth (NCI-H322M lung) | growth (HOP-62 NSCLC) | growth (NCI-H460 lung) | growth (HOP-92 NSCLC) | growth (NCI-H522 lung) | growth (A549/ATCC NSCLC) | growth (786-0 renal) | growth (COLO 205 colon) | growth (DU-145 prostate) | growth (K-562 leukemia) | growth (MALME-3M melanoma) | growth (MDA-MB-231 breast) | growth (RXF 393 renal) | growth (SF-268 CNS) | growth (SF-295 CNS) | growth (SF-539 CNS) | growth (UACC-257 melanoma) | growth (M14 melanoma)
Cc1ccc2c(c1)/C(=C/C(=O)c1cc3ccccc3oc1=O)C(=O)N2 | 71.6% | 101% | 89.4% | 97% | -4.43% (active) | -94.4% (active) | 89.5% | 74.7% | 30.4% | 83.9% | 6.62% (active) | -27.8% (active) | 65.1% | -41.2% (active) | 84.4% | 104% | 61.1% | 73.3% | 37%
Cc1ccccc1Nc1nnc(-c2c[nH]c3ccccc23)o1 | 28.1% | 38.2% | 24.8% | 20.1% | 29.1% | -23.2% (active) | 40.3% | 40% | -32.7% (active) | 26.4% | 7.28% (active) | 33.5% | 26.9% | -4.44% (active) | 59% | 8.71% (active) | -25.9% (active) | 49.7% | 6.24% (active)
COc1cc(/C=N/NC(=O)c2ccc(OCc3nc4ccc(Cl)cc4[nH]3)cc2)cc(OC)c1OC | 34.7% | 55.1% | 64.2% | 44.7% | 118% | 26.2% | 59.2% | 29.3% | 29.3% | 64.5% | 14.7% | 14.1% | 52.8% | -26.2% (active) | 70% | 13.2% | 30.2% | 42.3% | 42.6%
C#CCN(C)CCCOc1ccc(N(C)C(=O)c2cc(C(C)C)c(O)cc2O)cc1Cl | 12.3% | 34.8% | 34.6% | -13.3% (active) | -23.9% (active) | 12.6% | 15.9% | 33.5% | 7.34% (active) | 24.3% | 3.57% (active) | -27.8% (active) | -15.8% (active) | 22.3% | 41.4% | 6.57% (active) | 17.3% | 9.35% (active) | 0.868% (active)
O=C(Nc1nc2ccccc2s1)Nc1ccccc1Cl | 70.5% | 94.3% | 12.2% | 66.9% | 74.3% | 64.1% | 74.5% | 41% | 97.5% | 99.9% | 86.2% | 79.7% | 51.9% | 73.8% | 77.3% | 45% | 51% | 98.8% | 93.7%
O=CNc1ccc(-n2cnc3cc(-c4ccc(O)cc4)ccc32)cc1 | 86.5% | 91.1% | 85.6% | 87.4% | 96.5% | 82.1% | 86.9% | 101% | 136% | 86.7% | 64.7% | 65.9% | 108% | 86.5% | 84.6% | 103% | 60.5% | 98.8% | 91.5%
COc1cccc(C(N)=Nc2ccc(OCCCCCCCCn3cncn3)cc2)c1 | 9.5% (active) | 58.1% | 16.2% |  | 73.7% |  | 24.6% | 28.4% |  |  | 15.8% | 37.4% |  |  | 27% |  |  | 39.1% | 22.6%
O=c1[nH]c2ccccc2cc1COc1ccc(Nc2nccc(-c3ccc(Cl)cc3)n2)cc1 | 95.9% | 107% | 87.1% | 103% | 97.7% | 89.1% | 101% | 88.2% | 116% | 89% | 95.2% | 105% | 105% | 91.8% | 105% | 90.8% | 91.6% | 107% | 107%
Cc1ccc(C(=O)Nc2cc(-n3cnc(F)c3)cc(C(F)(F)F)c2)cc1C#Cc1cnc2cccnn12 | 44.8% | 97.9% | 85.7% | 70.5% | 57.5% | 64.6% | 66.5% | 53.3% | 68.5% | 80.9% | -9.19% (active) | -3.1% (active) | 49.2% | 57.9% | 91.6% | 63.9% | 3.39% (active) | 58% | 17.7%
Cc1cc(N=C(N)c2ccccc2)ccc1OCCCCCCCCn1ccnc1 | -28% (active) | 18.7% | -14.4% (active) |  | 16.3% |  | 15% | 4.01% (active) |  |  | 12.4% | -77.2% (active) |  |  | -12.2% (active) |  |  | -2.36% (active) | -17.5% (active)
O=C(CSc1nnc(-c2ccc(-c3nc4ccc(Cl)cc4[nH]3)cc2)o1)Nc1ccc(Br)cc1 | -34.7% (active) | 9.95% (active) | -31.1% (active) | -72.3% (active) | -7.8% (active) | -23.3% (active) | -38.9% (active) | -44.1% (active) | 94.1% | 39.1% | 15% | -20.2% (active) | -76% (active) | -50.9% (active) | 28.5% | 8.38% (active) | -96.3% (active) | 13.1% | 2.92% (active)
COc1ccc(-c2nc3ccccc3n2CC(=O)N=Nc2c(O)[nH]c3ccc(OC)cc23)cc1 | 89.7% | 89.4% | 67.4% | 10.5% | -7.89% (active) | 47.8% | 37% | 42.4% | 36% | 3.7% (active) | 32.5% | 30.6% | 66.5% | 10.6% | 77.5% | 104% | -34.7% (active) | 60.8% | 64.5%
CC(Nc1ncnc2ccc(-c3ccc4oc(N)nc4c3)cc12)c1ccccc1 (stereo not given) | 16.4% | -24.9% (active) | -53.1% (active) | 3.34% (active) | -45.9% (active) | 18.4% | 13.3% | -48.2% (active) | 14% | 14% | 7.11% (active) | -26.5% (active) | -38% (active) | -77.9% (active) | 35.6% | -17.4% (active) | -89.4% (active) | 73.4% | 23.7%
N#C/C(=C/c1ccc(Cl)cc1)c1nnc(NC(=O)c2ccc(-n3c(=O)[nH]c4ccccc4c3=O)cc2)s1 | 28.6% | 59.5% | 26.6% | 10.1% | 39.3% | 46.4% | 69.8% | 48.1% | 68.1% | 85.1% | 99% | 68.2% | -5.08% (active) | 20.1% | 73.2% | 96.3% | 24.1% | 102% | 78.8%
C=CCSc1nnc(-c2ccc(-c3nc4ccc(Cl)cc4[nH]3)cc2)o1 | 76.2% | 86.7% | 39.9% | 38.1% | 81.8% | 29.8% |  | 76.4% | 55.7% | 85% | 19.5% | 39.3% | 41.2% | 53.1% | 75.7% | 58.2% | 56.3% | 68.2% | 28.7%
Cc1ccc2nc(SCc3ccccc3F)n(-c3ccccc3)c(=O)c2c1 | 93.9% | 97.1% | 95% | 105% | 82.1% |  | 85.8% | 94.9% | 116% | 108% | 83.8% | 118% | 76.1% | 104% | 113% | 89.5% | 99.5% | 106% | 95.3%
CCc1ccccc1NC(=O)N/C(N)=N/c1nc2ccccc2s1 | -2.24% (active) | 28.3% | -14.9% (active) | 39.5% | -15.2% (active) | -53.5% (active) | 9.65% (active) | -4.92% (active) | -84.1% (active) | -8.39% (active) | 10.6% | 5.84% (active) | -21.3% (active) | 11.8% | 29.6% | -9.81% (active) | -50.4% (active) | 49.7% | 9.76% (active)

Source: PubChem BioAssay (NCI)
